For this experiment, the system named is U-2932. Put plainly: growth inhibition by drug alone (1 - RLU/untreated control) (fraction); higher = stronger inhibition. The settings on record: 177Lu-lilotomab satetraxetan 0 ug/ml. How it is done: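 U-2932 ABC-DLBCL cells were pretreated or not for 18 h with 1 ug/ml 177Lu-lilotomab satetraxetan (600 MBq/mg), washed and seeded (3000 cells/well) on 384-well plates pre-printed with the Selleck Cambridge Cancer Compound library. Viability was read by RealTime-Glo luminescence on days 3-6 after seeding. Effect = 1 - RLU/mean RLU of the 48 untreated no-drug control wells per plate; Bliss score = (M-E)/(1-Fa), with E the expected Bliss-additive effect.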

Regarding `CO[C@H]1C[C@@H]2CC[C@@H](C)[C@@](O)(O2)C(=O)C(=O)N2CCCC[C@H]2C(=O)O[C@H]([C@H](C)C[C@@H]2CC[C@@H](OC(=O)C(C)(CO)CO)[C@H](OC)C2)CC(=O)[C@H](C)/C=C(\C)[C@@H](O)[C@@H](OC)C(=O)[C@H](C)C[C@H](C)/C=C/C=C/C=C/1C` [Temsirolimus (Torisel)], the “growth inhibition by drug alone” value reads like this: (10 nM, time (day): 3) 0.777; (10 nM, time (day): 4) 0.721; (10 nM, time (day): 5) 0.634; (10 nM, time (day): 6) 0.594; (1000 nM, time (day): 3) 0.733; (1000 nM, time (day): 4) 0.73. The “growth inhibition by drug alone” value runs as follows: (1000 nM, time (day): 5) 0.677; (1000 nM, time (day): 6) 0.63.

On to `COc1cc2c(cc1O)CC[C@@H]1[C@@H]2CC[C@]2(C)[C@@H](O)CC[C@@H]12` [2-Methoxyestradiol], for which the “growth inhibition by drug alone” value is -0.0505 (10 nM, time (day): 3); -0.0559 (10 nM, time (day): 4); -0.104 (10 nM, time (day): 5); -0.0895 (10 nM, time (day): 6); 0.719 (1000 nM, time (day): 3); 0.771 (1000 nM, time (day): 4). Further, the “growth inhibition by drug alone” value (1000 nM, time (day): 5) came to 0.777 and the “growth inhibition by drug alone” value (1000 nM, time (day): 6) came to 0.788.

`Cn1cc(-c2ccc3nnc(Sc4ccc5ncccc5c4)n3n2)cn1`: the “growth inhibition by drug alone” value by setting is: (10 nM, time (day): 3) 0.0784; (10 nM, time (day): 4) 0.0569; (10 nM, time (day): 5) -0.0234; (10 nM, time (day): 6) -0.0672; (1000 nM, time (day): 3) 0.09; (1000 nM, time (day): 4) 0.0464. For the same compound, the “growth inhibition by drug alone” value (1000 nM, time (day): 5) is -0.0633 and the “growth inhibition by drug alone” value (1000 nM, time (day): 6) was -0.0059.

Regarding `COc1c(C)c2c(c(O)c1C/C=C(\C)CCC(=O)OCCN1CCOCC1)C(=O)OC2` [Mycophenolate mofetil (CellCept)], the “growth inhibition by drug alone” value by setting is: (10 nM, time (day): 3) 0.0454; (10 nM, time (day): 4) 0.0504; (10 nM, time (day): 5) -0.00114; (10 nM, time (day): 6) -0.00474; (1000 nM, time (day): 3) 0.727; (1000 nM, time (day): 4) 0.792. Also, the “growth inhibition by drug alone” value (1000 nM, time (day): 5) came to 0.743 and the “growth inhibition by drug alone” value (1000 nM, time (day): 6) stood at 0.673.

Turning to `Cc1ccc(Nc2nccc(N(C)c3ccc4c(C)n(C)nc4c3)n2)cc1S(N)(=O)=O` [Pazopanib], the “growth inhibition by drug alone” value reads like this: (10 nM, time (day): 3) 0.0671; (10 nM, time (day): 4) 0.059; (10 nM, time (day): 5) 0.0169; (10 nM, time (day): 6) -0.0275; (1000 nM, time (day): 3) 0.0873; (1000 nM, time (day): 4) 0.113. The “growth inhibition by drug alone” value (1000 nM, time (day): 5) came to 0.0564 and the “growth inhibition by drug alone” value (1000 nM, time (day): 6) is -0.194.

The values above are taken from the supplement of paper PMC6897291.
